Screening data (PubChem)
The list is not random: actives were taken first. Their share in the collection is about 1.2%.
RGS8-Gao: human RGS8-Galphao interaction regulation; P09471; multiplexed bead flow cytometry, RGS8-Galphao binding; actives lie on both sides; response (percent of control binding), % at 10 µM; 220,000 tested, 0.34% active; AID 1423; in the data active = response below about 60% or above about 140%; inactive = in between;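 also: Galphao activated as the GDP aluminium fluoride complex binding bead-coupled RGS8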
GSH fluor: GSH bead compound fluorescence profile; fluorescence (KMESF) at 10 µM; AID 1776; 190,000 tested, 0.25% active; GSH beads flow cytometry, compound fluorescence 488/530 nm; hits give high values; in the data active = fluorescence above about 89;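 also: glutathione beads carrying GST-tagged Bcl family fusion proteins plus one bare bead set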
RGS7-Gao: regulators of human RGS7-Galphao interaction; 220,000 tested, 0.35% active; P09471; binding response (% of control), % at 10 µM; AID 1439; Multiplexed bead flow cytometry, RGS7-Galphao binding; actives lie on both sides; in the data active = binding response below about 49% or above about 150%;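 also: fluorescent Galphao held in activated GDP-AlF4 state binding bead-coupled RGS7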
Avidin fluor: avidin bead compound fluorescence profile; Avidin beads, compound fluorescence 488/530 nm, flow cytometry; hits give high values; fluorescence (KMESF) at 10 µM; 220,000 tested, 0.38% active; AID 1775; in the data active = fluorescence above about 47
RGS16-Gao: modulates binding between human RGS16 and Galphao. O15492+P09471. bead-based flow cytometry RGS16-Galphao binding, fluorescence; actives lie on both sides. binding response (% of control), % at 10 µM. 220,000 tested, 0.38% active;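 also: Galphao activated by GDP with aluminum fluoride before binding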
Target sequence (O15492 whole entry, looked up): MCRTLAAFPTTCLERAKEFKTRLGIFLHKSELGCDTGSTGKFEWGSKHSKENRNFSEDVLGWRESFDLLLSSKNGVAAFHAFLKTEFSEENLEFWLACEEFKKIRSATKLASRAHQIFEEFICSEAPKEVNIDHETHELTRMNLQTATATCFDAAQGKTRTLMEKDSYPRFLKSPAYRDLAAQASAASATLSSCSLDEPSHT
Target sequence (P09471 whole entry, looked up): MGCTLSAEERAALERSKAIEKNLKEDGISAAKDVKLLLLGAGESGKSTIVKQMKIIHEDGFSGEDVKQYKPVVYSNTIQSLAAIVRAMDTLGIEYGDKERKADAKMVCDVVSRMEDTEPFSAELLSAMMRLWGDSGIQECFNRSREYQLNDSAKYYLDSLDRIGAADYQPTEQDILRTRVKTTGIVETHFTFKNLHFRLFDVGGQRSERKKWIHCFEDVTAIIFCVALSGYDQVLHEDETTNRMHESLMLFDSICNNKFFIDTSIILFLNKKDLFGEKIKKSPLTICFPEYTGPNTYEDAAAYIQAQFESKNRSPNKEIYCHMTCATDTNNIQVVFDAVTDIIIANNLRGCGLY
RGS4-Gao reg: human RGS4-Galphao interaction regulation. 220,000 tested, 0.33% active. AID 1415. binding response (% of control), % at 10 µM. P09471. Multiplexed bead flow cytometry, RGS4-Galphao binding; actives lie on both sides; in the data active = binding response below about 49% or above about 150%; inactive = in between;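 also: fluorescent Galphao activated with aluminum fluoride binding bead-coupled RGS4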
RGS-Gao: modulates binding between human RGS4 and Galphao | 1,600 tested, 99% active | multiplexed bead flow cytometry, RGS–Galpha-o binding | RGS4–Galpha-o binding response, % at 10 µM | shares compounds with RGS16-Gao;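 also: fluorescently labeled Galpha-o bound to GDP with aluminium fluoride binding biotinylated RGS beads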
Biotin-avidin: interferes with biotinylated probe binding to avidin beads; shares compounds with RGS16-Gao; streptavidin beads, fluorescein-biotin binding, flow cytometry; inhibition, % at 10 µM; 1,700 tested, under 10 active; AID 1783;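 active = inhibition above 50%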;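 also: median green fluorescence of gated singlet beads compared with DMSO control wells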
RGS8-Gao confirm: RGS8-Galphao interaction regulation, single point confirmation. shares compounds with RGS16-Gao. bead-based flow cytometry RGS8-Galphao binding, fluorescence; actives lie on both sides. binding response (% of control), % at 10 µM. 1,700 tested, 3% active. AID 1836; in the data active = binding response below about 72% or above about 130%; inactive = in between;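 also: Galphao activated as GDP AlF4 complex before binding bead RGS8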
RGS7-Gao confirm: confirmation of regulators of human RGS7-Galphao interaction; shares compounds with RGS16-Gao; bead-based flow cytometry RGS7-Galphao binding; actives lie on both sides; response (percent of control binding), % at 10 µM; 1,700 tested, 7.8% active; AID 1837; in the data active = response below about 75% or above about 130%; inactive = in between;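 also: fluorescent Galphao activated with GDP and aluminum fluoride binding bead-coupled RGS7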
RGS16-Gao conf: confirmation of regulators of human RGS16-Galphao interaction; shares compounds with RGS16-Gao; bead-based flow cytometry, RGS16-Galphao binding; actives lie on both sides; response (% of control binding), % at 10 µM; 1,700 tested, 4% active; AID 1838; in the data active = response below about 74% or above about 130%; inactive = in between;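 also: Galphao activated as the GDP aluminium fluoride complex binding bead-coupled RGS16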
RGS4-Gao confirm: RGS4-Galphao interaction regulation, single point confirmation; shares compounds with RGS16-Gao; RGS4-Galphao binding, multiplexed bead flow cytometry; actives lie on both sides; binding response (% of control), % at 10 µM; 1,700 tested, 4% active; in the data active = binding response below about 74% or above about 130%; inactive = in between
RGS19-Gao conf: RGS19-Galphao interaction regulation, single point confirmation | shares compounds with RGS16-Gao | bead-based flow cytometry RGS19-Galphao binding; actives lie on both sides | response (percent of control binding), % at 10 µM | 1,700 tested, 5% active | AID 1841; in the data active = response below about 50% or above about 160%; inactive = in between
Numbers stand for hits; [ ] = remark or other dose. Unless noted, no rule for the calls is given here.

Results for NC1=NC(=O)CC(C(=O)NCCc2ccccc2)S1 (stereo unspecified) ?
RGS8-Gao: 3.8; GSH fluor: inactive; RGS7-Gao: -28.9; RGS16-Gao: -73.1; RGS4-Gao reg: -81.9; Biotin-avidin: inactive; RGS8-Gao confirm: inactive; RGS7-Gao confirm: 160.9[activator]; RGS16-Gao conf: 129.5[activator]; RGS4-Gao confirm: 137.2[activator]; RGS19-Gao conf: 325.6[activator]

Results for COc1ccc(C(=O)/C(C#N)=N/Nc2cccc([N+](=O)[O-])c2)cc1 ?
RGS8-Gao: inactive; GSH fluor: inactive; RGS7-Gao: inactive; Avidin fluor: inactive; RGS16-Gao: inactive; RGS4-Gao reg: inactive

How did COc1ccccc1NC(=O)CN1CC(=O)Nc2ccccc21 do in these assays?
RGS8-Gao: inactive; GSH fluor: inactive; RGS7-Gao: inactive; Avidin fluor: inactive; RGS16-Gao: inactive; RGS4-Gao reg: inactive

How did Cc1cccnc1NC(=O)C1CCCN(S(=O)(=O)c2ccc3c(c2)oc(=O)n3C)C1 (stereo unspecified) do in these assays?
RGS8-Gao: 142.0[activator]; GSH fluor: inactive; RGS7-Gao: inactive; Avidin fluor: inactive; RGS16-Gao: inactive; RGS4-Gao reg: inactive; RGS-Gao: 115.8; Biotin-avidin: inactive; RGS8-Gao confirm: inactive; RGS7-Gao confirm: inactive; RGS16-Gao conf: inactive; RGS4-Gao confirm: inactive; RGS19-Gao conf: inactive

What do the screens show for `O=C(/C=C/c1ccc(N2CCC(c3ccccc3)=N2)cc1)c1ccccc1`?
RGS8-Gao: inactive; GSH fluor: 172; RGS7-Gao: 153[activator]; Avidin fluor: inactive; RGS16-Gao: inactive; RGS4-Gao reg: inactive; RGS-Gao: 113

Results for Cc1ccc(-c2csc3nnc(SCC(=O)Nc4nsc(-c5ccccc5)n4)n23)cc1 ?
GSH fluor: inactive; Biotin-avidin: inactive; RGS8-Gao confirm: inactive; RGS7-Gao confirm: inactive; RGS16-Gao conf: inactive; RGS4-Gao confirm: inactive; RGS19-Gao conf: inactive

How did CC(=O)NC(=S)Nc1ccc(NC(=O)COc2ccc(Cl)cc2Cl)cc1 do in these assays?
RGS8-Gao: inactive; GSH fluor: inactive; RGS7-Gao: 184.4[activator]; Avidin fluor: 78; RGS16-Gao: inactive; RGS4-Gao reg: 150.3[activator]; Biotin-avidin: inactive; RGS8-Gao confirm: inactive; RGS7-Gao confirm: inactive; RGS16-Gao conf: inactive; RGS4-Gao confirm: inactive; RGS19-Gao conf: inactive

Results for CC/C(=N/NC(=O)c1ccccc1)c1ccc(OCCN2CCOCC2)cc1 ?
RGS8-Gao: 188.7[activator]; GSH fluor: inactive; RGS7-Gao: 189.7[activator]; Avidin fluor: inactive; RGS16-Gao: inactive; RGS4-Gao reg: 206.9[activator]; Biotin-avidin: inactive; RGS8-Gao confirm: inactive; RGS7-Gao confirm: inactive; RGS16-Gao conf: inactive; RGS4-Gao confirm: inactive; RGS19-Gao conf: inactive
